From PubChem
Sampled rows, rich in hits. Any-hit rate of the full collection: about 2.1%.
FUS yeast rescue – suppressors of FUS proteinopathy in yeast. S. cerevisiae FUS-expressing, growth rescue, OD600, 24 h. Potency, µM (top dose mostly 76.6 µM), hits mostly activators. 390,000 compounds, 0.24% hits;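 further: plate controls were DMSO vehicle for no effect and reference control for full effect; nearly all actives have a fitted effect of over 55% in size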
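Yeast FUS proteinopathy model; galactose-induced FUS (2%), starting OD 0.005. Cpds in dilution series, 24hr, 30C, 99% humidity. Abs 600 nm growth. Pos ctrl CP55940 (top 92uM final); neg ctrl DMSO.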
aSyn yeast inh – rescues yeast growth from alpha-synuclein toxicity; AID 652106; 370,000 compounds, 0.14% hits; Yeast expressing alpha-synuclein, growth rescue, BacTiter-Glo, 24 h; Potency, µM (titrated, usually from 46.1 µM), for inactives: at the highest dose growth rescue (activation), hits mostly activators; further: % of control where 0% means no effect; nearly all actives have a fitted effect of over 65% in size
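Rescue of yeast growth: cells expressing toxic alpha-synuclein, induced in galactose at OD600 0.02, incubated with compound 24 h at 30 C. ATP luminescence quantified growth; inhibitors of toxicity appear as activators.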
Abeta yeast res – compounds reversing amyloid beta toxicity in yeast | yeast expressing A-beta42, growth rescue, OD600, 48 h; response scale: 0% DMSO, 100% iron-clioquinol control | Potency, µM (titrated, usually from 46.1 µM), hits mostly activators | 410,000 compounds, 0.063% hits | AID 1347071; further: nearly all actives have a fitted effect of over 55% in size
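Growth rescue measured by 600 nm absorbance after 48 h yeast culture at 30 C with compound. Values normalized between DMSO and an equimolar ferric chloride plus clioquinol control.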
TDP43 rescue – rescues yeast growth from TDP-43 toxicity; TDP-43 expressing yeast growth rescue, BacTiter-Glo, 24 h; Potency, µM (highest dose often 46.1 µM), without a hit: top-dose growth rescue (activation), hits mostly activators; 410,000 compounds, 1.8% hits; AID 652104; further: % of control where 0% means no effect; nearly all actives have a fitted effect of over 50% in size
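Readout is BacTiter-Glo luminescence of cell growth, so inhibitors register as activators. TDP-43-expressing yeast at OD600=0.02 in galactose medium, after raffinose pregrowth to mid-log, were incubated with compound for 24 hr at 30 deg C.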
* = called active by the depositor; ! = a repeat was not active; [ ] = remark or other dose. The call rests on the fitted dose curve; in most records, active means well fitted curve in the direction sought with a large enough effect; inconclusive means small, poorly fitted or top-dose-only effect, or another doubt; inactive means no such curve, though single readings can be large; an effect the other way counts as inactive or inconclusive. Potency means the concentration at half of the fitted maximal effect.

How did Cc1nc2ccccc2n1C(=O)c1ccccc1[N+](=O)[O-] do in these assays?
aSyn yeast inh: -1%; Abeta yeast res: inactive; TDP43 rescue: 20µM*

What do the screens show for `COc1cccc(-c2nc(N3CC(C)CC(C)C3)c3ccccc3n2)c1O` (stereo not drawn)?
FUS yeast rescue: inactive; aSyn yeast inh: 7%; Abeta yeast res: inactive; TDP43 rescue: 13µM*

Results for Cc1ccc([C@@H]2CC=C(C(=O)O)[C@H](c3ccc(Br)cc3)N2S(=O)(=O)c2ccccc2C)cc1 ?
FUS yeast rescue: inactive; aSyn yeast inh: -6%; Abeta yeast res: inactive; TDP43 rescue: -16%

What do the screens show for `CCCNC(=O)c1cnn2c(C(F)F)cc(-c3ccccc3)nc12`?
FUS yeast rescue: inactive; Abeta yeast res: inactive; TDP43 rescue: 13µM*

Results for O=C1ON=C(c2ccccc2)/C1=C/c1ccc(OS(=O)(=O)c2ccccc2)cc1 ?
aSyn yeast inh: 6%; Abeta yeast res: inactive; TDP43 rescue: 13µM*

What do the screens show for `Cc1ccc(CCNC(=O)c2ccc(Cn3c(=O)c4cccn4c4cccnc43)cc2)cc1`?
FUS yeast rescue: inactive; Abeta yeast res: inactive; TDP43 rescue: 21%

What do the screens show for `Cc1cc(C)c2c(CC(=O)N(Cc3ccccc3)C3CCS(=O)(=O)C3)coc2c1` (stereo not drawn)?
FUS yeast rescue: inactive; Abeta yeast res: inactive; TDP43 rescue: 2%

Results for N#Cc1ccc(CSc2nc3sc4c(c3c(=O)n2-c2ccc(Br)cc2)CCCC4)cc1 ?
FUS yeast rescue: inactive

What do the screens show for `Cc1cc(S(=O)(=O)C(CNC(=O)c2ccc(OC(C)C)cc2)c2cccs2)ccc1F` (stereo not drawn)?
FUS yeast rescue: inactive; Abeta yeast res: inactive; TDP43 rescue: 15%

How did Cc1cc(C)n2nc(NCc3cccc(Br)c3)nc2n1 do in these assays?
FUS yeast rescue: inactive; aSyn yeast inh: 2%; Abeta yeast res: inactive; TDP43 rescue: 14µM*

What do the screens show for `O=C(COC(=O)/C=C/c1ccco1)NCCc1ccccc1`?
FUS yeast rescue: inactive; aSyn yeast inh: 3%; Abeta yeast res: inactive; TDP43 rescue: 16µM*

How did CNc1nnc(C(F)(F)F)s1 do in these assays?
FUS yeast rescue: inactive; aSyn yeast inh: 3%; Abeta yeast res: inactive; TDP43 rescue: 7%

Results for Cc1ccc(S(=O)(=O)CC(=O)Nc2nc(-c3ccccc3)cs2)cc1 ?
FUS yeast rescue: inactive; aSyn yeast inh: 12%; Abeta yeast res: inactive; TDP43 rescue: 10µM*

What do the screens show for `CCOc1ccc(/C=C/c2cc[n+](C)c3ccccc23)cc1OCC`?
aSyn yeast inh: 0%

Results for COc1ccc(/C=C(/C(=O)Nc2ccccc2C(=O)NC(C)C)c2ccccc2)cc1 ?
FUS yeast rescue: inactive; aSyn yeast inh: -13%; Abeta yeast res: inactive; TDP43 rescue: 20µM*

How did CSc1nnc(NC(=O)c2nc(S(=O)(=O)Cc3ccccc3F)ncc2Cl)s1 do in these assays?
FUS yeast rescue: inactive; aSyn yeast inh: 14%; Abeta yeast res: inactive; TDP43 rescue: 25%

Results for CN1/C(=C\C(=O)COC(=O)CN2C(=O)C3CC=CCC3C2=O)C(C)(C)c2ccccc21 (stereo not drawn) ?
FUS yeast rescue: inactive; aSyn yeast inh: -14%; Abeta yeast res: inactive; TDP43 rescue: 15%

What do the screens show for `Cc1cccc(C(=O)OCc2cc(=O)n3ccsc3n2)c1`?
FUS yeast rescue: inactive; Abeta yeast res: inactive; TDP43 rescue: 18µM*

What do the screens show for `c1ccc2c(c1)OCC(c1csc3ncnc(N4CCCC4)c13)O2` (stereo not drawn)?
FUS yeast rescue: inactive; aSyn yeast inh: 8%; Abeta yeast res: inactive; TDP43 rescue: 22µM*

What do the screens show for `Cc1cccc(OCC(=O)Nc2ccc3nc(C)sc3c2)c1`?
FUS yeast rescue: inactive; aSyn yeast inh: -39%; Abeta yeast res: inactive; TDP43 rescue: 2.5µM*

What do the screens show for `Cc1ccc(C=NNC(=O)CSc2nc3sc4c(c3c(=O)n2-c2ccccc2)CCCC4)s1`?
FUS yeast rescue: inactive

How did Nc1c2c(nc3sc4c(c13)CCCC4)-c1ccccc1CC2 do in these assays?
FUS yeast rescue: inactive; aSyn yeast inh: -7%; Abeta yeast res: inactive; TDP43 rescue: 2.5µM*

How did CCc1nn(CC(=O)Nc2ccc(C)c(F)c2)c(=O)c2cc3cc(C)ccc3n12 do in these assays?
FUS yeast rescue: inactive; Abeta yeast res: inactive; TDP43 rescue: 8%

How did Cc1ccc(OCc2ccccc2C)c([N+](=O)[O-])n1 do in these assays?
FUS yeast rescue: inactive; aSyn yeast inh: 4%; Abeta yeast res: inactive; TDP43 rescue: 11µM*

What do the screens show for `c1ccc2nccnc2c1`?
aSyn yeast inh: -14%

How did O=C(c1cc(-c2ccccc2Cl)nc2ccccc12)N1CCC1 do in these assays?
FUS yeast rescue: inactive; aSyn yeast inh: -10%; Abeta yeast res: inactive; TDP43 rescue: inconclusive

What do the screens show for `CCOc1ccc(NC(=O)c2nc(S(=O)(=O)Cc3ccccc3F)ncc2Cl)cc1`?
FUS yeast rescue: inactive; aSyn yeast inh: 11µM*!; Abeta yeast res: inactive; TDP43 rescue: inconclusive

Results for COC(=O)c1ccc2nc(-c3ccc(OC)c(OC)c3)c(Cc3cccc(F)c3)n2c1 ?
FUS yeast rescue: inactive; aSyn yeast inh: 24%; Abeta yeast res: inactive; TDP43 rescue: 35µM*

Results for Cc1ccc(-n2c(C)nc3c(cnn3-c3ccccc3Cl)c2=O)cc1C ?
FUS yeast rescue: inactive; aSyn yeast inh: 0%; Abeta yeast res: inactive; TDP43 rescue: 11µM*

What do the screens show for `CC(=O)Nc1cc(C(=O)NCc2ccc(C)cc2)ccc1S(=O)(=O)c1ccc(Cl)cc1`?
FUS yeast rescue: inactive; aSyn yeast inh: 0%; Abeta yeast res: inactive; TDP43 rescue: 29%

Results for Cc1cc(C(=O)CSc2ccc3c(c2)OCCO3)c(C)n1C1CC1 ?
FUS yeast rescue: inactive; aSyn yeast inh: 16%; Abeta yeast res: inactive; TDP43 rescue: 20µM*

How did CC(=O)CC[C@@H]1CC[C@]2(CCCN(S(=O)(=O)C3CCCCC3)C2)O1 do in these assays?
FUS yeast rescue: inactive

What do the screens show for `CSCCCNC(=O)c1oc(=O)c2ccccc2c1-c1ccc(C)cc1`?
FUS yeast rescue: inactive

How did c1ccc(-n2ncc3c(NCC4CCCO4)ncnc32)cc1 (stereo not drawn) do in these assays?
FUS yeast rescue: inactive; aSyn yeast inh: 5%; Abeta yeast res: inactive; TDP43 rescue: 23%

How did O=C1C=C(c2cc(Cl)cc(Cl)c2)C[C@@H](c2ccc(F)cc2)C1 do in these assays?
FUS yeast rescue: inactive; aSyn yeast inh: 1%; Abeta yeast res: inactive; TDP43 rescue: inconclusive

What do the screens show for `Cc1nc(N2CCCC2)ncc1C(=O)NCc1ccccc1Cl`?
FUS yeast rescue: inactive; Abeta yeast res: inactive; TDP43 rescue: 35µM*

What do the screens show for `COc1cccc(CN2c3ccc(Br)cc3C(=O)CS2(=O)=O)c1`?
FUS yeast rescue: inconclusive; aSyn yeast inh: -26%; Abeta yeast res: inactive; TDP43 rescue: 16µM*

How did COC(=O)[C@]12C[C@H](CC(=O)N3CCCCC3)C(=O)N(Cc3ccccc3)C1=C[C@H](COCc1ccccc1)O[C@@H]2C do in these assays?
FUS yeast rescue: inactive
